Measured values as given in ChEMBL document CHEMBL4808148, “HDAC6 screening dataset using tau-based substrate in an enzymatic assay yields selective inhibitors and activators” (2021).
Among all 5,600 compounds or so, about 390 (7%) showed an effect of 50% or more. The list comes from a sample in which strong results are over-represented; it also holds similar structures and randomly drawn compounds. Starred links: 1 amine or outer side, 2 acyl side, 3 side chain; linkers in the order of their positions; H or OH if unused. Positions of bridges follow the written chain, without caps; N, C: chain ends. Residues, ends and D or L forms follow the SMILES beside them. X5 = O=C(CCC[*:2])[*:1]

Biological target: T1, Protein deacetylase HDAC6 (Homo sapiens) (UniProt Q9UBN7)
T1 sequence (whole entry): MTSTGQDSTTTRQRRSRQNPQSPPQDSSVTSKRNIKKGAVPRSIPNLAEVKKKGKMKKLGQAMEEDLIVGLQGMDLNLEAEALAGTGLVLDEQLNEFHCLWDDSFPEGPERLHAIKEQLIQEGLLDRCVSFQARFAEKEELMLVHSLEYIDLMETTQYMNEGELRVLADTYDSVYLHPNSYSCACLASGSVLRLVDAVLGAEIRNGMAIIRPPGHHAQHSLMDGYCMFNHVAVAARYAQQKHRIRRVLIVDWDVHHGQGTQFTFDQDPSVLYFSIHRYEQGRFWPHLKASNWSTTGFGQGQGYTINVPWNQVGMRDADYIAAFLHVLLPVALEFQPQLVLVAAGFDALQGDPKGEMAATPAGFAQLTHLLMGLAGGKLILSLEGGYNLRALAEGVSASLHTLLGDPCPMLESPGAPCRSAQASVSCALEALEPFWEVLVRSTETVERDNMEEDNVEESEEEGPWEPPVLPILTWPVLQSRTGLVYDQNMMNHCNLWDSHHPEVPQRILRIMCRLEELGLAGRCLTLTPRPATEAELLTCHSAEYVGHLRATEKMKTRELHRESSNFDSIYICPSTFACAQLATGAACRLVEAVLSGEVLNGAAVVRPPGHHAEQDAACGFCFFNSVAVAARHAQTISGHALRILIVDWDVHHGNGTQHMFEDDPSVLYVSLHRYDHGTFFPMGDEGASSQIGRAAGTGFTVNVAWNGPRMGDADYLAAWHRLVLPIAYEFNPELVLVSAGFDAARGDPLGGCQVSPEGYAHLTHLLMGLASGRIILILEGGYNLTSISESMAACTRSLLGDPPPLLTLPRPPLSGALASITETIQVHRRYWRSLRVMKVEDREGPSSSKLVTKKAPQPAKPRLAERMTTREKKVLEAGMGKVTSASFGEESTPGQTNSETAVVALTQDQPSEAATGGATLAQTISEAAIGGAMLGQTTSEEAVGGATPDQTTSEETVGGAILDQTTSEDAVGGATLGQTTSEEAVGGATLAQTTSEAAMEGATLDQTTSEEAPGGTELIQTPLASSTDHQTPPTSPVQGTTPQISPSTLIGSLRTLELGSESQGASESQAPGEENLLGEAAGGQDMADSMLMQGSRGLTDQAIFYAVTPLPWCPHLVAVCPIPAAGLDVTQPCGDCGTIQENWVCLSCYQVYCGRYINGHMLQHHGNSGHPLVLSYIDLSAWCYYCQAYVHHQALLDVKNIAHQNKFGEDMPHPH
Conditions: at 10 µM

Structure (SMILES) | inhibition [%]
O=C(CCCCCN1C(=O)c2cccc3cccc(c23)C1=O)NO | 100
CCC(=O)NC[C@@H]1C[C@H]1c1cccc2c1CCO2 | -8.79
C=Cc1cc(O)cc2nc(-c3ccc(O)c(F)c3)oc12 | -4.14
CC(=O)Oc1ccccc1C(=O)Oc1ccccc1C(=O)O | 41
COc1cc2c(cc1OC)C(c1ccc(N)cc1)=NNC(=O)C2 | -3.23
O=C(Nc1c[nH]nc1-c1nc2ccc(CN3CCOCC3)cc2[nH]1)NC1CC1 | 32.3
CC(O)CCCCn1c(=O)c2c(ncn2C)n(C)c1=O (configuration not stated) | 14.8
COc1cc(C2Oc3ccc(C4Oc5cc(O)cc(O)c5C(=O)C4O)cc3OC2CO)ccc1O (configuration not stated) | -5.75
CN1CCN(c2ccc(Nc3ncc4cc(C#N)c(=O)n(C5CCCC5)c4n3)cc2)CC1 | -8.66
C[n+]1cccc(C(=O)[O-])c1 | 7.12
CCn1c(=O)/c(=C2\Sc3ccccc3N2C)s/c1=C\c1cccc[n+]1CC | 3.58
CCOc1ccc(-c2nc(-c3cccc4c3CCC4NCCO)no2)cc1OCC (configuration not stated) | 26.2
CNC(=O)c1cc2c(cn1)[nH]c1ccccc12 | 71.2
CCN(CC)CCOc1ccc(Nc2ncc3cc(-c4c(Cl)cccc4Cl)c(=O)n(C)c3n2)cc1 | 12.6
NCCNS(=O)(=O)c1ccc(Cl)c2ccncc12 | 8.69
O=C1NC(c2cccc([N+](=O)[O-])c2)=CCN1c1ccccc1O | 31.3
CC(C)(C)c1cc(NC(=O)Nc2ccc(-c3cn4c(n3)sc3cc(OCCN5CCOCC5)ccc34)cc2)no1 | 1.57
C[C@H](NCc1ccc(OCc2cccc(F)c2)cc1)C(N)=O | 83.6
CC(C)C[C@H](NC(=O)[C@@H](COC(C)(C)C)NC(=O)[C@H](Cc1ccc(O)cc1)NC(=O)[C@H](CO)NC(=O)[C@H](Cc1c[nH]c2ccccc12)NC(=O)[C@H](Cc1cnc[nH]1)NC(=O)[C@@H]1CCC(=O)N1)C(=O)N[C@@H](CCCNC(=N)N)C(=O)N1CCC[C@H]1C(=O)NNC(N)=O | 7.12
COc1ccc(CNC(=O)c2sc3nc(C)cc(C)c3c2N)cc1 | 2.68
O=C(O)CCCc1ccccc1 | 15.3
CCN1CCN(Cc2ccc(Nc3ncc(F)c(-c4cc(F)c5nc(C)n(C(C)C)c5c4)n3)nc2)CC1 | -7.99
O=C1NC(=O)/C(=C/c2ccc3c(c2)OC(F)(F)O3)S1 | 0.87
NS(=O)(=O)c1cc2c(cc1Cl)NCNS2(=O)=O | -9.26
CC(C)C[C@@H](C(=O)N[C@H](C(=O)OC1CCCC1)c1ccccc1)[C@H](O)C(=O)NO | -7.78
CCC/C=C1\OC(=O)C2=C1CCC=C2 | 39.5

Structure (SMILES) | inhibition [%]
Oc1ccc2ccccc2c1SSc1c(O)ccc2ccccc12 | 0.31
O=C1C(O)=C(O)C(=O)C(O)=C1O | 1.19
O=C(O)c1ccc2nc(-c3cc(Cl)cc(Cl)c3)oc2c1 | 76.5
NC(=O)c1ccc([N+](=O)[O-])cc1Cl | 8.11
C[C@]12CC[C@H](O)CC1=CC[C@@H]1[C@@H]2CC[C@]2(C)C(c3cccnc3)=CC[C@@H]12 | 11.3
COc1cc(C(C)=O)ccc1O | 8.46
CCO/N=C(/C(=O)NC1C(=O)N2C(C(=O)O)=C(Sc3nc(-c4cc[n+](C)cc4)cs3)CS[C@H]12)c1nsc(NP(=O)(O)O)n1 (some centres not stated) | 20.6
O=C(Nc1ccc(OC(F)(F)F)cc1)c1sccc1NCc1ccnc2ccccc12 | 18.5
O=C1NC(=O)/C(=C/c2ccc(-c3ccc(F)cc3O)o2)S1 | 90.4
O=C(O)C[C@H]1CC[C@H](c2ccc(-c3ccc(Nc4ccc(C(F)(F)F)nc4)cn3)cc2)CC1 | 17.5
CC1=C(/C=C/C(C)=C/C=C/C(C)=C/C=C/C=C(C)/C=C/C=C(C)/C=C/C2=C(C)C(=O)[C@@H](O)CC2(C)C)C(C)(C)C[C@H](O)C1=O | 10.4
Cc1ccc(C(=O)c2cc(O)c(O)c([N+](=O)[O-])c2)cc1 | -8.08
O=C(OC(C(F)(F)F)C(F)(F)F)N1CCN(Cc2cccc(Oc3ccccc3)c2)CC1 | -8.39
C=CCNC(=O)c1cc([N+](=O)[O-])cc2c(=O)[nH]c(Nc3ccc(Cl)c(Cl)c3)nc12 | 17.8
O=C1Nc2ccccc2/C1=C1/Nc2ccccc2C1=O | 60.6
CN(C)/C=N/c1c(I)cc(I)c(CCC(=O)O)c1I | 6.5
O=C1Nc2ccc(I)cc2C1=Cc1cc(Br)c(O)c(Br)c1 | 72.9
Cn1c(-c2ccccc2)nnc1S(C)(=O)=O | 36
Cc1cccc(/C=N/Nc2cc(N3CCOCC3)nc(OCCc3ccccn3)n2)c1 | 1.14
CN(C)c1ccc(C(=C2C=CC(=[N+](C)C)C=C2)c2ccc(N(C)C)cc2)cc1 | 79.1
Cc1onc(-c2c(Cl)cccc2Cl)c1C(=O)N[C@@H]1C(=O)N([C@@H](C(=O)O)C(C)(C)C)[C@@H]1S | -9.26
N[C@@H](CCNCc1ccc(Cl)cc1)C(=O)N1CCCCC1 | 0.96
COc1ccc(COc2ccc(CC#N)cc2)cc1 | 28.5
Nc1nc2c(ccc3ccccc32)s1 | 67.3
CC[C@H](C)[C@@H]1NC(=O)[C@H](Cc2ccc(OC)cc2)NC(=O)CCCSC[C@@H](C(=O)N2CCC[C@H]2C(=O)N[C@@H](CC(C)C)C(=O)NCC(N)=O)NC(=O)[C@H](CC(N)=O)NC(=O)[C@H](CCC(N)=O)NC1=O (Y(Me)IQNCPLG-NH2; linker N-5 via X5) | 11
COc1ccc(Cl)cc1NC(=O)Nc1cc(C)nc2ccccc12 | 16.6
